# Experimental data from PubChem BioAssay AID1578 (Sanford-Burnham Center for Chemical Genomics, 2009).
# Out of some 290,000 compounds screened, about 3,000 (1%) were called active. No stated cut-off is given here; in the data, active means inhibition mostly above about 36% (no sharp cut-off); inactive means mostly below about 34%. For the sample, actives were picked, then their nearest neighbours and some compounds at random.
# Test: NOD1 signaling inhibitors, primary screen, cell-based, luminescence, uHTS (AID 1578);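 further: HEK-293T reporter cells stimulated with the NOD1 agonist gamma-tri-DAP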
# Conditions: NOD1-driven NF-kB luciferase reporter cells, at 4 µM, hits give high values
row,Compound,inhibition
1,Cc1ccccc1NC(=O)c1c(-c2ccccc2)noc1C,-7.9% (inactive)
2,COc1ccc(-c2cn(-c3ccc(Br)cc3)c3[n+]2CCS3)cc1,-4.3% (inactive)
3,CC/C(=N\NC(=S)Nc1cccc(C)c1)c1ccccc1,48.5% (active)
4,Nc1nnnn1/N=C/C(Br)=C/c1ccccc1,95.9% (active)
5,COc1ccc(/C=N/Nc2nc(C(=O)O)cs2)cc1,-35.9% (inactive)
6,CC1CCCC(NC(=O)c2ccc(CNc3c(N4CCCC4)c(=O)c3=O)cc2)C1C (stereo not drawn),-28.2% (inactive)
7,CCOC(=O)c1c(NC(=O)N/N=C/c2ccc(O)c(OC)c2)sc(C(C)=O)c1C,53.1% (active)
8,O=C(c1cc2sccc2n1Cc1ccccc1)N1CCCc2ccccc21,34.8% (active)
9,Cc1nc2cc(CO)ccc2n1C,-15.3% (inactive)
10,CC1CCCC(NC(=O)Cc2ccc(Br)cc2)C1C (stereo not drawn),-21.4% (inactive)
11,C=C1/C(=C\C=C2/CCC[C@]3(C)[C@@H]([C@H](C)CCCC(C)(C)O)CC[C@@H]23)C[C@@H](O)C[C@@H]1O,65.6% (active)
12,C(=C1/CCCC2=C1Nc1ncnn1C2c1ccccc1)/c1ccccc1 (stereo not drawn),3.1% (inactive)
13,CCn1c(Cc2ccccc2)nnc1SCC(=O)Nc1cc(C)on1,5% (inactive)
14,Cc1cnc(CN(C)Cc2nc(Cc3cccc(C(F)(F)F)c3)no2)[nH]1,-15.7% (inactive)
15,S=C(Nc1ccc(Cl)cc1Cl)NC1CCCCC1,-5% (inactive)
16,Cc1cccc(Nc2ncnc3ccc(Br)cc23)c1,42.4% (inactive)
17,COC(=O)C(=Cc1ccccc1[N+](=O)[O-])C(=O)OC,28.4% (active)
18,COc1ccc(C(C)=O)cc1CC(=O)Nc1ccccc1-c1ccccc1,-4.6% (inactive)
19,COc1ccc(-c2noc(N3CCC(C(=O)NCCCN4CC(C)CC(C)C4)CC3)n2)cc1 (stereo not drawn),-3.9% (inactive)
20,CCOC(=O)c1sc(NC(=O)c2cccc(S(=O)(=O)N3CCc4ccccc43)c2)c(C#N)c1C,79.7% (active)
21,COc1cc(/C=N/O)cc(Br)c1OS(=O)(=O)c1ccc(C)cc1,78% (active)
22,COc1ccc2oc(C(=O)NC(C)(C)C)c(C)c2c1,-42.6% (inactive)

row,Compound,inhibition
1,CCc1ccccc1NCC(=O)Nc1ccc(Cl)c(C(F)(F)F)c1,-18.7% (inactive)
2,O=C(NCc1ccccn1)c1nc(Cn2cc([N+](=O)[O-])cn2)no1,-23.2% (inactive)
3,CCn1cc(C(=O)OCC(=O)c2cc(C)n(-c3cccc(C(F)(F)F)c3)c2C)c(=O)c2ccc(C)nc21,62.7% (active)
4,CCOC(=O)c1cccc(NC(=O)/C=C/c2ccc3c(c2)OCO3)c1,98% (active)
5,COc1cccc(-c2nc(-c3ccncc3)no2)c1,-5.3% (inactive)
6,COc1ccc(C(=O)Nc2ccc(N3CCCCC3)cc2)cc1Br,-49% (inactive)
7,COc1ccc(CNC(=O)C2CCCN(S(=O)(=O)c3ccc(Br)s3)C2)cc1 (stereo not drawn),-13.3% (inactive)
8,CCn1c(O)c(N=NC(=O)c2cccs2)c2ccccc21,-38.2% (inactive)
9,Cc1ccccc1C(=O)N1CCN(C(c2ccccc2)c2ccccc2)CC1,-1.2% (inactive)
10,O=C(Nc1ccc(Nc2ccccc2)cc1)C(Cl)Cl,-5.4% (inactive)
11,COCC(=O)OC/C(O)=C(\C#N)c1nc2ccccc2[nH]1,66.5% (active)
12,O=C(O)CSc1c2c(nc3cc(C(=O)NCCN4CCOCC4)ccc13)CCC2,91.8% (active)
13,O=C(CN1CC[n+]2c(-c3cccs3)csc21)c1ccc(-c2ccccc2)cc1,56.9% (active)
14,Cc1onc(C(=O)NN)c1C(=O)Nc1ncc(C(F)(F)F)cc1Cl,-8.1% (inactive)
15,COc1ccc(/C=C/C(=O)Oc2ccc(C)cc2)cc1,-12.4% (inactive)
16,COc1ccc(N(CC(=O)Nc2ccc3c(c2)OCCO3)S(C)(=O)=O)c(OC)c1,-7.6% (inactive)
17,O=S(=O)(c1cccs1)N1CCN(S(=O)(=O)c2cccs2)CC1,-16.1% (inactive)
18,O=C(c1ccc(CSc2ccc(Cl)cc2)cc1)N1CCCC1,-3.6% (inactive)
19,CCOC(=O)c1c(C)sc2c1N(C(=O)CCl)c1cc(Cl)ccc1S2,55.3% (active)
20,CC(O)CNc1ncnc2cc(-c3ccc(F)cc3)sc12 (stereo not drawn),-11.1% (inactive)
21,Cc1nc2sc(-c3ccccc3)cc2c(=O)n1N,29.8% (active)
22,CC1CN(S(=O)(=O)c2cccs2)CC(C)O1 (stereo not drawn),34.6% (active)

row,Compound,inhibition
1,CN1CCCC1=Nc1c2c(nc3ccccc13)N(C)CC2,-12.3% (inactive)
2,CCOc1ccc(NC(=S)NC(C)c2cccs2)cc1 (stereo not drawn),-21.7% (inactive)
3,O=Cc1cn(CCC(=O)O)nc1-c1cccc2ccccc12,-38.4% (inactive)
4,O=C(NNC(=S)Nc1ccccc1)c1ccccc1[N+](=O)[O-],-34.4% (inactive)
5,CCn1c(C)c(C(C)=O)cc(C#N)c1=O,-4.6% (inactive)
6,COCCn1c(C)cc(C2=NNC(=NC(C)(C)C)SC2)c1C,-27.4% (inactive)
7,CCCNC(=S)N1CCC(C(=O)c2ccc(F)cc2)CC1,-20.1% (inactive)
8,CCOC(=O)C1(Cc2cccc(OC)c2)CCCN(C(=O)CCc2cccnc2)C1 (stereo not drawn),-50.3% (inactive)
9,CN(C)c1ccc(NC(=O)c2cnsn2)cc1,65.7% (active)
10,O=S(=O)(NN1CCOCC1)c1ccc(Cl)s1,-37.6% (inactive)
11,Cc1c(C(=O)N2CCCC2)sc(NC(=O)c2ccco2)c1C#N,48.7% (active)
12,CC1(C)Cc2nc(N)c(=O)sc2C1,5.3% (inactive)
13,COC(=O)N/N=C/c1cn(CCCOc2ccccc2)c2ccccc12,25.7% (inactive)
14,CC(C)(C)N1C(=O)[C@H]2[C@@H](c3ccc(Br)cc3)N3C(=O)N(c4cccc(Br)c4)C(=O)[C@@]3(Cc3ccccc3)[C@H]2C1=O,-11.7% (inactive)
15,CC(C)C[C@H](NC(=O)c1nc[nH]c1C(=O)NCc1ccccc1)C(=O)OC(C)(C)C,-11.1% (inactive)
16,O=c1[nH]cnc2c1sc1nc3c(c(-c4ccc(Cl)cc4)c12)CCC3,78.1% (active)
17,NNC(=O)c1csc(COc2cc(Cl)cc(Cl)c2)n1,-9.6% (inactive)
18,CCOC(=O)c1c(CN2CCOCC2)n(-c2ccccc2)c2cc(Br)c(OC)cc12,30.8% (inactive)
19,Cc1ccc(F)cc1CNC(=O)c1cc(COc2ccc3ncccc3c2)on1,59.8% (active)
20,O=C(CCN1CCN(Cc2ccccc2)CC1)Nc1ccccc1Cl,-19.8% (inactive)
21,O=[N+]([O-])c1ccc(N=Nc2c(Cl)cc(O)cc2Cl)cc1,16.5% (inactive)
22,O=C(CSc1nccn1Cc1ccccc1)NC1CCCC1,12.2% (inactive)

row,Compound,inhibition
1,COc1ccc(NC(=O)CCN2C(=O)c3cccc([N+](=O)[O-])c3C2=O)cc1,-11.3% (inactive)
2,N#Cc1c(C(F)(F)F)cc(-c2ccc(F)cc2)[nH]c1=O,-17.2% (inactive)
3,COc1cccc(NC(=O)c2ccc(NC(=O)C(C)(C)C)cc2)c1,-63% (inactive)
4,OCCN1CCN(c2ncnc3sc(-c4ccccc4)cc23)CC1,-0.1% (inactive)
5,CCOC1(OCC)C(c2ccc(Cl)cc2)C(C#N)(C#N)C1(OCC)OCC (stereo not drawn),-5.8% (inactive)
6,CCC(Sc1nc2cc(OC)c(OC)cc2c(=O)n1Cc1ccc(OC)cc1)C(=O)NCCOC (stereo not drawn),-24.5% (inactive)
7,Cc1ccc(C(=O)CCC(=O)Nc2ccc(Cl)c(S(=O)(=O)Nc3cccc(Cl)c3)c2)cc1,19.9% (inactive)
8,Oc1c(Br)cc(Br)cc1C=NCc1ccccc1,-5.4% (inactive)
9,COC(=O)c1ccc(CNC(=O)N2CCN(S(=O)(=O)c3ccc(C)cc3)CC2)cc1,-19.3% (inactive)
10,Cc1cccc(C)c1OCc1nnc(SCC(=O)Nc2ccc(N3CCOCC3)cc2)o1,17.6% (inactive)
11,Cc1cc(C(=O)COC(=O)CN(C)S(=O)(=O)c2ccc(Cl)cc2)c(C)n1CC1CCCO1 (stereo not drawn),-12.3% (inactive)
12,COc1ccc([N+](=O)[O-])cc1NC(=S)Nc1ccccc1,4.9% (inactive)
13,CCN=c1scc(-c2ccc3c(c2)NC(=O)CO3)n1N=C1CCCC1,51.7% (inactive)
14,Cc1ccc(/C=C2/SC(=Nc3ccc(F)cc3)NC2=O)s1,-8.8% (inactive)
15,CC(C)N(C(=O)CO/N=C/c1cccc([N+](=O)[O-])c1)C(C)C,-4.4% (inactive)
16,O=C(Cn1nnc(-c2cc(C(F)(F)F)cc(C(F)(F)F)c2)n1)NNC(=S)Nc1ccc(Cl)cc1,10.2% (inactive)
17,Cc1ccc(N2C(=O)/C(=C/c3cccnc3)SC2=S)cc1,56.2% (inactive)
18,CCOC(=O)C(=Cc1ccc(F)cc1)C(=O)OCC,31.2% (inactive)
19,COc1ccc(N2CCN(C(=O)c3ccc(CNS(=O)(=O)c4cc(C)ccc4C)cc3)CC2)cc1,-18.8% (inactive)
20,COc1ccc(CNC(=O)c2ccc(C(C)(C)C)cc2)cc1,-24.6% (inactive)
21,Cc1nc(Cl)c2c(n1)NC(=O)CO2,0.5% (inactive)
22,Cc1ccc(Cn2c3ccccc3c3cn[nH]c(=O)c32)cc1,59.1% (active)

row,Compound,inhibition
1,O=C(NNC(=O)c1ccccn1)c1cccc([N+](=O)[O-])c1,-43.1% (inactive)
2,CCOC(=O)N1CCc2c(sc(NC(=O)C3=COCCO3)c2C(N)=O)C1,-29.7% (inactive)
3,CCC(=O)Nc1cc2nn(-c3ccc(C)cc3)nc2cc1C,58.2% (active)
4,O=C(NCCCN1CCCC1=O)[C@H](CSCc1ccccc1)N1Cc2ccccc2C1=O,1.9% (inactive)
5,O=C(Nc1ccccc1)NC1CS(=O)(=O)CC1O (stereo not drawn),-16.3% (inactive)
6,CC1=CN2C(=N)/C(=C/c3ccco3)C(=O)N=C2S1,-63.4% (inactive)
7,CCc1ccc(N/C(SCc2cccc(F)c2)=C(/C#N)C(=O)NCc2ccco2)cc1,3.2% (inactive)
8,Cc1ccc(-n2[nH]c(=O)c3cccnc32)cc1,4.2% (inactive)
9,O=C(/C=C/c1ccc([N+](=O)[O-])o1)NNC(=O)c1ccc(F)cc1,66.9% (active)
10,O=C(NC1=NCCS1)C12CC3CC(CC(C3)C1)C2,-23.8% (inactive)
11,Cc1ccc(C)c(OCC(=O)Nc2ccc(S(=O)(=O)Nc3ncccn3)cc2)c1,-12.1% (inactive)
12,Cc1cc2cc(CCNC(=O)c3cccc([N+](=O)[O-])c3)c(=O)[nH]c2cc1C,3.3% (inactive)
13,Cc1cc2oc(=O)cc(Cn3ncc(Cl)c(Cl)c3=O)c2cc1Cl,56.2% (active)
14,CN1C(=O)Cc2cc(S(=O)(=O)NCCc3ccc(Cl)cc3)ccc21,-20.9% (inactive)
15,Cc1ccc(C)c(OCC(=O)Nc2cccc(S(=O)(=O)NC3=NCCCCC3)c2)c1,-2.9% (inactive)
16,CC1(C)CC(N2CCCC2)=CC(=[N+]2CCCC2)C1,27.8% (inactive)
17,CCOc1ccc(/C=N/n2c(C)nc3ccccc3c2=O)cc1,-12.3% (inactive)
18,Cc1ccc2[nH]c3c(=O)n(Cc4ccco4)cnc3c2c1,1.2% (inactive)
19,C#CCNC(=O)C1=C[C@H](c2cn(C(C)=O)c3ccccc23)C[C@H](OCc2ccc(CO)cc2)O1,46.1% (active)
20,c1ccc2c(c1)OCC(CNc1ncnc3sccc13)O2 (stereo not drawn),57.1% (inactive)
